# Rv3671c protease: Rv3671c serine protease inhibitors, primary screen, biochemical, fluorescence polarization, M. tuberculosis H37Rv. P9WHR9. inhibition, % at 5.96 µM. actives 0.048% (n = 320,000). AID 2606, 2010; in the data active = inhibition above about 38%;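 note: extracellular domain of Rv3671c used as enzyme; 0% = enzyme with DMSO and 100% = no enzyme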
# Mtb FBA inh: Mtb FBA enzyme inhibitors, primary screen, biochemical, fluorescence, strain H37Rv | Fructose-bisphosphate aldolase (Mycobacterium tuberculosis (strain ATCC 25618 / H37Rv)), … | purified M. tuberculosis FBA, fluorescence read-out | inhibition, % at 1 µM | actives 2.3% (n = 360,000); in the data active = inhibition above about 27%;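 note: 0% = vehicle and 100% = reference inhibitor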
# Mtb UGM inh: M. tuberculosis UGM enzyme inhibitors, primary screen, biochemical, fluorescence polarization, single point; purified UGM, fluorescence polarization probe displacement; inhibition, % at 10 µM; actives 0.06% (n = 320,000); in the data active = inhibition above about 10%, passing the limit was not always enough; inconclusive = no clear call, values can overlap the other calls
# Target sequence (P9WIQ1 whole entry, looked up): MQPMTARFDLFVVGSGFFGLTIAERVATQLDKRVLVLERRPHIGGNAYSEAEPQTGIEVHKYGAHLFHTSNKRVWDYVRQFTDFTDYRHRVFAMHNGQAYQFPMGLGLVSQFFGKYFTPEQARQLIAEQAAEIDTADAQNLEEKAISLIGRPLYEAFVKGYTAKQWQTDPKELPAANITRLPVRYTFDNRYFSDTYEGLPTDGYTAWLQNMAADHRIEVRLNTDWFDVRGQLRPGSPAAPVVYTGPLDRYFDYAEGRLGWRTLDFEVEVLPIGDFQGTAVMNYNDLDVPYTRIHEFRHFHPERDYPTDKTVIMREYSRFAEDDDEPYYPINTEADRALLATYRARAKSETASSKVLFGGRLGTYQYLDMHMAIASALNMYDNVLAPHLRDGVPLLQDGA
# GDH-TPI inh: GDH-TPI coupling enzyme inhibitors, primary screen, artefact control for M. tuberculosis FBA inhibitor project, biochemical, absorbance, full deck; inhibition, % at 4.8 µM; GDH-TPI coupled enzyme counterscreen, NADH absorbance; actives 1.2% (n = 360,000); in the data active = inhibition above about 30%;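 note: 0% = DMSO wells and 100% = wells lacking the enzyme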
# Mtb hypoxia rep: PubChem AID 1159583 | M. tuberculosis hypoxia-regulated fluorescent reporter, fluorescence | actives 0.1% (n = 300,000) | fluorescence inhibition, % (no concentration beside the values); in the data active = fluorescence inhibition mostly above about 23%, no sharp cut-off; inactive = mostly below about 17%
# FadD28 binding: inhibitors of FadD28 bisubstrate probe binding, primary screen, biochemical, fluorescence polarization, single point; Mycobacterium tuberculosis FadD28 fatty-acid-AMP ligase; inhibition, % at 12.5 µM; actives 0.22% (n = 360,000); AID 588549, 2011; in the data active = inhibition above about 8.5%, passing the limit was not always enough; inconclusive = no clear call, values can overlap the other calls
# Numbers without * were called inactive; u = inconclusive; x = no result shown; + = active, no number. The list is not random: actives were taken first. Their share in the collection is about 3.5%.
SMILES,Rv3671c protease,Mtb FBA inh,Mtb UGM inh,GDH-TPI inh,Mtb hypoxia rep,FadD28 binding
CC1=C(C=NNc2ccc([N+](=O)[O-])cc2[N+](=O)[O-])C(C)(C)CCC1,x,x,x,x,3,x
CC1CN(C(C)CO)C(=O)c2cccc(NS(C)(=O)=O)c2OC1CN(C)Cc1ccc(Oc2ccccc2)cc1 (configuration not stated),x,x,x,x,8,x
CCc1ccc(C=NNC(=O)c2nnn(-c3nonc3N)c2CN2CCOCC2)cc1,x,x,x,x,-2,x
C/C(N)=C(/C#N)C(=O)COC(=O)c1ccccc1O,-1,-3,0,-1,9,1
COc1ccc(/C=N/NC(=O)c2ccc[nH]2)cc1,2,-2,0,32*,x,-5
COc1ccc2nc(-c3ccccc3)cc(C(=O)N3CCC3)c2c1,-2,149*,-3,10,-8,-5
Cc1c(C)n(C)c2ccc(C(=O)NCc3cccs3)cc12,-22,4,-2,2,8,12*
CC(NC(=O)c1ccc(NS(C)(=O)=O)cc1)c1ccccc1 (configuration not stated),-2,-3,1,-2,5,2
COc1cc(/C=C2/SC(=S)N(CC(=O)O)C2=O)ccc1OC(=O)c1cccs1,-5,-1,-3,6,7,3
COc1ccc2cc3cc(C(=O)NCc4ccccn4)oc3nc2c1,-6,+,1,27,x,1
COCCCNC(=S)N/N=C/c1ccc(OC)cc1,7,0,-4,10,x,-3
CC(=O)Oc1ccc2c3c(c(=O)oc2c1C)CCCC3,-9,+,2,2,-3,0
COc1ccc2c(c1)CCC1(C)CC(=O)C(Br)=C21 (configuration not stated),x,+,x,42*,x,-2
CC(/C=C/c1ccccc1)=NNC(=O)c1cnccn1,x,x,x,x,1,x
CCN(CC)c1ccc(Nc2cc3n(c(=O)n2)CCc2cc(OC)c(OC)cc2-3)cc1,1,1,0,38*,0,-3
COC(=O)c1ccc(NC2=CC(=O)CC(C)(C)C2)cc1,10,4,0,44*,16,-4
COC(=O)NN=C(c1ccccc1)C1CCCCC1,x,x,x,x,12,x
O=C(O)c1ccc(N/N=C2/CCCc3ccccc32)cc1,-6,2,-1,79*,x,3
CCN(CC)Cc1c[nH]c2c(C(=O)OC)cccc12,-7,67*,x,20,6,-2
Fc1ccc(-c2nc3ccccn3c2NCc2ccc3c(c2)OCO3)cc1,5,39*,0,15,12,-2
Cn1c(NC(=O)/C=C/c2ccco2)cc(=O)n(C)c1=O,-2,-4,-2,31*,3,0
CCOc1ccc(/C=C/C(=O)N(CC)CC(=O)Nc2ccc3c(c2)OCCO3)cc1OC,4,5,-1,7,9,-4
Cn1c(=O)c2[nH]c(-c3ccc(S(=O)(=O)O)cc3)nc2n(C)c1=O,-4,x,-2,42*,5,-1
CN(C)C(=O)CCC(=O)N(C)CC1CCCN(CCc2ccc(F)cc2)C1 (configuration not stated),-3,188*,2,-1,-6,-5
COC(=O)C1=C(c2ccc(F)cc2OCc2ccccc2)CC2CCC1N2C(=O)NCCCOC(C)C (configuration not stated),x,x,x,x,9,x
SMILES,Rv3671c protease,Mtb FBA inh,Mtb UGM inh,GDH-TPI inh,Mtb hypoxia rep,FadD28 binding
CCN(C(=O)CN1C(=O)S/C(=C\c2ccc(F)cc2)C1=O)C1CCS(=O)(=O)C1 (configuration not stated),-7,-1,-1,36*,0,1
O=C1CCC(C(=O)N2CSCC2C(=O)O)N1 (configuration not stated),x,x,x,x,-3,x
Cc1ccccc1Oc1nc2c(C)cccn2c(=O)c1/C=C(\C#N)C(=O)NC1CCS(=O)(=O)C1 (configuration not stated),3,34*,0,10,14,-2
O=C1NC(=O)C(Nc2cccc3ccccc23)S1 (configuration not stated),0,7,1,36*,22,0
C=CCOC(=O)C1=CC(c2ccc3c(c2)OCO3)CC(OCCCCO)O1 (configuration not stated),x,x,x,x,17,x
Nc1ccc2nc(-c3ccc(N)c(Cl)c3)[nH]c2c1,29,119*,-6,32*,18,3

# From PubChem BioAssay
